In PubChem BioAssay:
Values without a mark were called inactive. The rule behind the calls is not given here.

Target: Pantothenate synthetase (Mycobacterium tuberculosis (strain ATCC 25618 / H37Rv)) (UniProt P9WIL5)
Assay: Coupled enzyme confirmation of inhibitors against recombinant Mtb PanC (AID 375);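 note: 0% = full reaction with vehicle and 100% = no enzyme background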
Details: coupled enzyme assay; at 10 µM, active compounds read high

Chain of Pantothenate synthetase (Mycobacterium tuberculosis (strain ATCC 25618 / H37Rv)) (P9WIL5 whole entry, looked up): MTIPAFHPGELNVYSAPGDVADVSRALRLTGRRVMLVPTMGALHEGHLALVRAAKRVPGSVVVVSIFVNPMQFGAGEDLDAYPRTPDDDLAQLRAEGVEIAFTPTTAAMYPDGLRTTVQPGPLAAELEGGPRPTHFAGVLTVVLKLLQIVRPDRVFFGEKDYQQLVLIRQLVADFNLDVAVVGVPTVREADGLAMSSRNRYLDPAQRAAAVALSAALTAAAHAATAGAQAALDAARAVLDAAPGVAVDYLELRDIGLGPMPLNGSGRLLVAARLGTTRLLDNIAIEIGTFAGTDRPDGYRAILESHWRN

SMILES	inhibition
O=C1CC(N2CCN(C3CCc4ccccc4C3)CC2)C(=O)N1c1ccccc1 (centres undefined)	0%
CCn1nc(C(=O)O)c(=O)c2cc3c(cc21)OCO3	5%
O=C(c1ccco1)N1CCN(C(=O)c2sccc2-c2ccccc2)CC1	0%
CCC(C)OC(=O)c1[nH]c2c(c1C)C(=O)CC(c1ccc(N(C)C)cc1)C2 (centres undefined)	0%
